Bioassay records deposited in PubChem by National Center for Advancing Translational Sciences (NCATS).
HT1080 IDH1KD tx: toxicity to HT-1080 IDH1 knockdown cells (counter line); HT-1080 IDH1 knockdown viability, ATP luminescence, 48 h; Potency, µM (top dose mostly 46.1 µM), inactives show at the top dose activity, negative = toxicity, hits mostly cytotoxic; 360,000 tested, 2% active; AID 686971;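 also: 0% = DMSO wells and -100% = cell-free medium wells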
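Assay cells: HT-1080 with IDH1 knockdown, 750 per well, RPMI/5% FBS. Exposure: 48 h at 37 °C following 2 h pre-incubation. Read: CellTiter-Glo luminescence; fitted concentration-response, curve class assigned.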
HT1080NT lethal: kills 2HG-producing HT-1080-NT fibrosarcoma cells | HT-1080-NT fibrosarcoma viability, CellTiter-Glo ATP luminescence, 48 h | Potency, µM (series often up to 46.1 µM), without a hit: at the top dose activity, negative = less viability, hits mostly cytotoxic | 360,000 tested, 1.6% active;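 also: NT is the 2HG producing partner of a matched IDH1 knockdown line; 0% = DMSO-treated cells and -100% = media-only wells without cells; nearly all actives have a fitted effect of over 55% in size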
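Read-out is CellTiter-Glo luminescence after 10 minutes at room temperature, following 48 hours' compound treatment of HT-1080-NT cells (750 cells/well, RPMI, 5% FBS, 37 degrees C).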
KB-3-1 cytotox: kills parental KB-3-1 adenocarcinoma cells. KB-3-1 viability, CellTiter-Glo ATP luminescence, 72 h. Potency, µM (top dose mostly 46.1 µM), actives largely listed as cytotoxic. 400,000 tested, 1.4% active. AID 1347075; also: nearly all actives have a fitted effect of over 60% in size
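Parental KB-3-1 viability, qHTS format: 72 h compound exposure, 37 °C; CellTiter-Glo; media-only wells and DMSO plates as controls; concentration-effect fits on corrected data.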
DT40 TDP1 CPT: DT40-hTDP1 cell growth loss with CPT; chicken DT40 Tdp1-/-;hTDP1 cells + 20 nM CPT, ATP luminescence, 48 h; Potency, µM (top dose mostly 46.2 µM), without a hit: at the top dose activity change, negative = growth inhibition, most hits filed as inhibitors; 420,000 tested, 12% active; also: nearly all actives have a fitted effect of over 55% in size
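Chicken DT40 Tdp1-/- cells complemented with human TDP1, 400 cells/well, exposed to compounds plus 20 nM camptothecin for at least 48 h at 37 C; viability read as ATP content by CellTiter-Glo luminescence.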
KB-V1 MDR tox: KB-V1 MDR subline cytotoxicity; AID 1347076; KB-V1 MDR cells viability, CellTiter-Glo, 72 h; Potency, µM (titrated, usually from 46.1 µM), most hits filed as cytotoxic; 400,000 tested, 3.4% active; also: nearly all actives have a fitted effect of over 60% in size
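Compound-treated KB-V1 multidrug-resistant cells, 72 h, 37 degrees C; viability by CellTiter-Glo. Fitted qHTS curves give the values.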
TDP1 cell noCPT: qHTS for Inhibitors of human tyrosyl-DNA phosphodiesterase 1 (TDP1): qHTS in cells in absence of CPT | Potency, µM (series often up to 46.2 µM), for the others: top-dose activity change, negative = growth inhibition, usual class: inhibitors | 420,000 tested, 15% active | AID 686978, 2013 | DT40 Tdp1-/- hTDP1 cells, no CPT, ATP luminescence, 48 h; also: nearly all actives have a fitted effect of over 55% in size
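Camptothecin absent (DMSO only). Human TDP1-complemented DT40 knockout cells, 400 cells/well, 37 °C for minimum 48 hr; ATP measured via CellTiter-Glo, 30 min dark incubation, luminescence.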
Numbers without * were called inactive; i = inactive; ? = inconclusive; · = no result shown; [ ] = dose if it differs, or a comment. Most compounds without a hit are left out; they make up all but 19% or so of the library. Calls follow the shape of the dose curve; as a rule, active = well fitted curve in the direction sought with a large enough effect; inconclusive = small, poorly fitted or top-dose-only effect, or another doubt; inactive = no such curve, though single readings can be large; an effect the other way counts as inactive or inconclusive. Unless noted, % is scaled to controls: 0 for no effect and ±100 for the full control effect; potency is read from the fitted curve at half-maximal effect.

SMILES	HT1080 IDH1KD tx	HT1080NT lethal	KB-3-1 cytotox	DT40 TDP1 CPT	KB-V1 MDR tox	TDP1 cell noCPT
COC(=O)c1[nH]c2cc(OC)ccc2c1NC(=O)CCN1CCN(c2ccccc2)CC1	22.1%	6.3%	i	?	i	?
CC1(C)C2CCC1(CS(=O)(=O)NCc1ccc(Cl)cc1Cl)C(=O)C2 (configuration not stated)	-14.1%	-19.2%	?	-5.8%	10.3µM*	-23.5%
Cn1nc(C(=O)OCC(=O)NC2CCS(=O)(=O)C2)c2ccccc2c1=O (configuration not stated)	6.3%	9.5%	i	9.1%	i	3.1%
CC1CCN(C(=O)Cn2c3ccc(F)cc3c3nc4n(c(=O)c32)CCCS4)CC1	3.1%	4.7%	i	?	i	?
COc1ccnc(Oc2cccc(C(F)(F)F)c2)c1C(=O)N/C=N/OCc1ccccc1F	?	-19.3%	i	?	?	20.6µM*
C/C(=N\NC(=O)c1ccccc1)c1ccccc1F	0.1%	-1.8%	i	9.9%	i	9.6%
CC(=O)Nc1cccc(-c2cnc(NC(C)=O)cn2)c1	?	-10.2%	18.4µM*	-23.0%	i	-18.7%
CCOc1ccc(N2CC(C(=O)Nc3ccc4c(c3)OCCO4)CC2=O)cc1 (configuration not stated)	1.1%	-5.1%	5.17µM*	5.2%	i	-7.7%
NNc1ccc([N+](=O)[O-])c2[nH][nH]c(=O)c12	-4.7%	-1.2%	?	-6.4%	i	1.3%
CCCc1nc(SCC(=O)N2CCC(Cc3ccccc3)CC2)c2c(=O)n(C)c(=O)n(C)c2n1	15.2%	5.9%	i	20.6µM*	i	16.4µM*
COCCCNC(=O)CCn1c(=O)c2ccccc2n(CC(=O)Nc2cc(Cl)ccc2OC)c1=O	·	·	i	-10.0%	?	-27.1%
CCN(c1ccccc1)S(=O)(=O)c1ccc(Cl)c(C(=O)Nc2ccncc2)c1	-16.0%	-2.3%	i	?	?	11.6µM*
Cc1ccc(-c2csc(NC(=O)CN3CCOCC3)n2)cc1	?	?	?	16.4µM*	?	16.4µM*
Nc1ncnc2c1ncn2[C@@H]1O[C@H](CNC(=O)[C@H]2CCC(=O)N2)[C@@H](O)[C@H]1O	-2.6%	-6.4%	i	-1.2%	i	-3.9%
Cc1cccc(OCC(=O)N2CCN(c3nnc(-c4ccccc4)c4ccccc34)CC2)c1	-14.3%	-3.6%	i	?	?	18.4µM*
COc1ccc([C@H]2CC(=O)C=C(c3ccc(CNC(=O)OC(C)(C)C)cc3)C2)cc1	?	-25.6%	?	?	?	23.1µM*
CCC(=O)N(c1nnc(SCC(=O)Nc2sccc2C(N)=O)s1)C1CC1	-14.9%	-11.3%	i	?	i	?
CCN(CC)S(=O)(=O)c1ccc(C(=O)NC2CC(=O)N(c3ccc4c(c3)OCCO4)C2)cc1 (configuration not stated)	·	·	i	-12.7%	?	?
CN(C)[C@@H](CO)c1nnc([C@H](CCC(=O)O)NC(=O)C2CCNCC2)o1	9.9%	2.1%	i	-3.8%	i	6.8%
Nc1nc2ccccc2n1C(=O)c1ccc(F)cc1	?	?	?	?	?	18.4µM*
Cc1c([N+](=O)[O-])c(C(=O)NC2CCCCC2)nn1C	6.6%	0.0%	i	-6.5%	?	9.3%
CS(=O)(=O)N(CC(=O)Nc1ccccc1C(=O)NCCc1ccccc1)c1ccc2c(c1)OCCO2	-1.8%	6.8%	i	29.1µM*	i	20.6µM*
CCc1cc2c(=O)c(-c3cnn(-c4ccccc4)c3)c(C)oc2cc1OCC(=O)Nc1ccc(F)c(F)c1	13.3%	7.4%	i	14.6µM*	?	9.2µM*
Clc1ccc(Cn2cnc3ccccc32)cc1	?	-25.5%	?	?	i	?
C=CCn1c(-c2ccccc2)nc2nc3ccccc3nc21	10.5%	-1.5%	i	18.4µM*	i	18.4µM*
SMILES	HT1080 IDH1KD tx	HT1080NT lethal	KB-3-1 cytotox	DT40 TDP1 CPT	KB-V1 MDR tox	TDP1 cell noCPT
Cc1ccc(C2=NC(=O)/C(=C/c3cc(O)c(O)c(Br)c3)S2)cc1	-16.5%	-11.1%	i	18.4µM*	?	16.4µM*
Cn1c(=O)cc(OCCCC(=O)N2CCN(c3ccccc3)CC2)c2ccccc21	-19.2%	-5.0%	i	?	?	?
O=C(COC(=O)c1ccccc1)Nc1cccc(S(=O)(=O)N2CCCCC2)c1	-1.0%	4.9%	i	6.0%	i	6.0%
COc1cc(NC(=O)Nc2nnc([C@H]3C[C@H](O)[C@@H](CO)O3)s2)cc(OC)c1OC	7.3%	8.7%	i	-3.1%	i	-12.4%
N/C(Cc1ccc([N+](=O)[O-])cc1)=N\OC(=O)C(c1ccccc1)c1ccccc1	?	17.8µM*	i	?	i	-27.5%
COCCn1ccc2c(OCC(=O)Nc3cccc(OC)c3)cccc2c1=O	·	·	i	?	?	14.6µM*
CCOc1ccc(C(=O)CC(=O)C(=O)NCCc2ccc(OC)c(OC)c2)cc1	-7.3%	-3.8%	i	?	7.31µM*	?
COc1ccc(C(=O)N(O)c2ccccc2)cc1	·	·	·	25.5%[9.04 µM]	·	-5.7%[9.04 µM]
CCOC(=O)c1[nH]c2ccc(OC)cc2c1NC(=O)CN1CCC2(CC1)OCCO2	7.4%	17.4%	i	-12.9%	i	-15.4%
CCCCN1C(=O)C(CC(=O)NCc2cccc3ccccc23)CC(C(=O)N(C(C)C)C(C)C)=C1C (configuration not stated)	-5.6%	-7.2%	i	?	?	?
COc1ccccc1OCc1nc2ccccc2n1Cc1ccccc1	·	·	i	?	i	16.4µM*
Cc1ccc(O)c(C2=NNC(c3ccc(Cl)cc3)C2)c1 (configuration not stated)	-29.9%	-23.2%	i	?	i	?
CC(=O)c1cc(-c2ccccc2)n(CCC(=O)NC2CCCC2)c1C	2.5%	18.0%	i	22.1%	?	23.4%
